From PubChem BioAssay (NCI) come the findings set out here.

About 79,000 compounds went through this panel and 15% of them were active in at least one assay; those are over-represented in the sample as a whole. Unmarked numbers belong to inactive results. Calls of active or inactive are those of the source. Cut-off read from the data, not from the text of the source: active = growth inhibition above about 70%; inactive = the rest.

A short description of this test: NCI Yeast Anticancer Drug Screen. Data for the mlh1 strain (AID 171).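 Note: 0% = growth of vehicle-treated control cultures of the same strain.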 The note with it: S. cerevisiae mlh1 strain growth inhibition, hits give high values. As for the experimental part:
Growth inhibition of yeast strains with defined genetic alterations is measured as a screen for potential anti-cancer activity. Selected strains with alterations in DNA damage repair or cell cycle control were exposed to compounds and growth inhibition was measured relative to vehicle treated controls. The strain used in this assay is mlh1

Consider `Nc1cc2c(cc1N)-c1ccccc1C2=O`, for which the growth inhibition reads like this: (at 1.2 µM) -1%; (at 3.7 µM) -2%; (at 11.0 µM) -2%; (at 33.0 µM) 2%; (at 100.0 µM) 86% (active).

`CCOP(=O)(OCC)/C(C#N)=C\c1cccc2ccccc12`: the growth inhibition is, setting by setting: (at 1.2 µM) 11%; (at 3.7 µM) 10%; (at 11.0 µM) 17%; (at 33.0 µM) 89% (active); (at 100.0 µM) 98% (active).

`O=S1(=O)CCC2=CC(C(F)(F)F)=CC(C(F)(F)F)=CN21`: the growth inhibition (at 1.2 µM) is 27%; the growth inhibition (at 3.7 µM) is 36%; the growth inhibition (at 11.0 µM) is 67%; the growth inhibition (at 33.0 µM) was 86% (active); the growth inhibition (at 100.0 µM) was 98% (active).

For the compound `CCN(CC)CCC(=O)Nc1ccc2sc3ccccc3c(=O)c2n1`, the growth inhibition by setting is: (at 1.2 µM) -2%; (at 3.7 µM) -8%; (at 11.0 µM) 1%; (at 33.0 µM) 12%; (at 100.0 µM) 7%.

Take `O=C(C#Cc1ccccc1)Nc1ccccc1`: the growth inhibition is, setting by setting: (at 1.2 µM) -15%; (at 3.7 µM) -12%; (at 11.0 µM) -9%; (at 33.0 µM) 72% (active); (at 100.0 µM) 98% (active).

Turning to `CCCN=Cc1cc(Cc2ccc(O)c(C=NCCC)c2)ccc1O`, the growth inhibition (at 1.2 µM) is 60%; the growth inhibition (at 3.7 µM) was 96% (active); the growth inhibition (at 11.0 µM) was 98% (active); the growth inhibition (at 33.0 µM) was 98% (active); the growth inhibition (at 100.0 µM) is 96% (active).

As to `O=C1NC(c2cccc(OCc3ccccc3)c2)Nc2ccccc21` (stereo not given), the growth inhibition is 1% (at 1.2 µM); 1% (at 3.7 µM); 5% (at 11.0 µM); -4% (at 33.0 µM); -14% (at 100.0 µM).

For the compound `O=[N+]([O-])c1ccc(C(c2c[nH]c3ccccc23)c2c[nH]c3ccccc23)cc1`, the growth inhibition by setting is: (at 1.2 µM) 33%; (at 3.7 µM) 98% (active); (at 11.0 µM) 97% (active); (at 33.0 µM) 94% (active); (at 100.0 µM) 90% (active).
